# Screening data deposited in PubChem BioAssay by National Center for Advancing Translational Sciences (NCATS).
# Rows were chosen to be rich in hits. Some 18% of all compounds tested hit in one or more screens of this group.
# DT40 TDP1 CPT: DT40-hTDP1 cell growth loss with CPT; 12% of 420,000 active; AID 686979; chicken DT40 Tdp1-/-;hTDP1 cells + 20 nM CPT, ATP luminescence, 48 h; Potency, µM (highest dose often 46.2 µM), without a hit: at the top dose activity change, negative = growth inhibition, most hits filed as inhibitors; note: potency is the fitted concentration of half-maximal effect; % is set by controls: 0 for no effect and ±100 for the full control effect; nearly all actives have a fitted effect of over 55% in size
#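 Cell growth measured by CellTiter-Glo luminescence after a minimum 48 h, 37 C compound exposure with 20 nM CPT in Tdp1-knockout DT40 cells stably expressing hTDP1, seeded 400/well; qHTS titration format.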
# TDP1 block: TDP1 (human) enzyme inhibition; Q9NUW8; recombinant TDP1, AlphaScreen DNA substrate cleavage; Potency, µM (highest dose often 130 µM), inactives show at the top dose activity change, negative = inhibition, hits mostly inhibitors; 0.28% of 350,000 active; AID 485290; note: potency is the fitted concentration of half-maximal effect; % is set by controls: 0 for no effect and ±100 for the full control effect; nearly all actives have a fitted effect of over 40% in size
# Target sequence (Q9NUW8 whole entry, looked up): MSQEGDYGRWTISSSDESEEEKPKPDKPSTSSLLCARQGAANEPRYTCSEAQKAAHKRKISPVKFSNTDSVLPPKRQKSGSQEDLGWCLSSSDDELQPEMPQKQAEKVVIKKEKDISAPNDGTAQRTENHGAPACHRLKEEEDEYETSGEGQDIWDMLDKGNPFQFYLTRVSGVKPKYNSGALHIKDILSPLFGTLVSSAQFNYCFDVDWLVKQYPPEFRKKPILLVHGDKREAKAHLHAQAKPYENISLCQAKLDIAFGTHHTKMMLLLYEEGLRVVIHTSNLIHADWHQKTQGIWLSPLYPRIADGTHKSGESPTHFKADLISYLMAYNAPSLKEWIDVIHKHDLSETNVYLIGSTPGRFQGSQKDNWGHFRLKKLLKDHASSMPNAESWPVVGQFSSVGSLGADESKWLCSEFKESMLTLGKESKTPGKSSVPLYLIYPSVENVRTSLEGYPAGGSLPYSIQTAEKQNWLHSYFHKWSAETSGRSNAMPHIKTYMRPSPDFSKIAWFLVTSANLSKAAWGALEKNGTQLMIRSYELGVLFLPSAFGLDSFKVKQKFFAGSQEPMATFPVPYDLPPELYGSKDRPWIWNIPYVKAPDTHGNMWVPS
#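 Steps: enzyme plus compound, 15 min RT; add biotin/phosphotyrosine-FITC oligonucleotide (15 nM final), react 5 min; add donor/acceptor beads (10 ug/ml final), 10 min; read AlphaScreen. Tdp1 at 1 nM final.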
# HepG2 tox: kills HepG2 cells in TGF-b inhibitor counter-screen | Potency, µM (titrated, usually from 46.1 µM), inactives show top-dose activity change, negative = cytotoxicity, most hits filed as cytotoxic | 0.76% of 410,000 active | AID 588856 | HepG2 CAGA-GFP viability, ATP luminescence, 18 h; note: potency is the fitted concentration of half-maximal effect
#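 HepG2 CAGA-GFP cells (1000/well, DMEM with 1% FBS) received compound, then TGF-beta at 500 pg/mL final, and were incubated 18 hours at 37 degrees C. Viability was read by CellTiter-Glo luminescence. Media-only wells were set as complete cell-killing and DMSO as no toxicity.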
# TDP1 cell noCPT: qHTS for Inhibitors of human tyrosyl-DNA phosphodiesterase 1 (TDP1): qHTS in cells in absence of CPT; DT40 Tdp1-/- hTDP1 cells, no CPT, ATP luminescence, 48 h; Potency, µM (highest dose often 46.2 µM), without a hit: at the highest dose activity change, negative = growth inhibition, actives largely listed as inhibitors; 15% of 420,000 active; AID 686978, 2013; note: potency is the fitted concentration of half-maximal effect; % is set by controls: 0 for no effect and ±100 for the full control effect; nearly all actives have a fitted effect of over 55% in size
#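 Readout: luminescence from CellTiter-Glo after 30 min in the dark at RT. Cells: DT40 Tdp1-/- with stable hTDP1, 400/well. Exposure: compounds alone, ≥48 hr, 37 °C.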
# IL-1B inflam inh: inflammasome signaling inhibition, IL-1 beta readout. THP-1 LPS/ATP IL-1B secretion, AlphaLISA, 16 h; active compounds read low. activity change, % at 57.5 µM. 4.7% of 360,000 active; in the data active = activity change below about -50%; inconclusive = mostly about -30% to -49%; note: % is set by controls: 0 for no effect and ±100 for the full control effect
#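 THP-1 cells pretreated 1 hr with compounds (up to 57.5 uM final), then stimulated with LPS (250 ng/mL final) plus ATP (1.25 mM final); secreted IL-1B measured by AlphaLISA after 16 hr, decreased signal indicating inhibition.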
# TGFb SMAD3 inh: inhibitors of TGF-b signaling. HepG2 CAGA-GFP TGF-b/SMAD3 reporter, GFP fluorescence, 18 h; TGF-beta stimulated, 500 pg/mL final. Potency, µM (top dose mostly 46.1 µM), for inactives: at the top dose activity, negative = inhibition, most hits filed as inhibitors. 1.2% of 410,000 active; note: potency is the fitted concentration of half-maximal effect; % is set by controls: 0 for no effect and ±100 for the full control effect; nearly all actives have a fitted effect of over 65% in size
#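 Inhibition of TGF-beta-driven CAGA-GFP reporter expression in HEPG2 cells is measured by cellular GFP fluorescence after 18 h stimulation with 500 pg/mL recombinant TGF-beta in 1% FBS medium at 37 degrees C.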
# The depositor's hits bear a star; ? = inconclusive; . = not tested or not shown; [ ] = remark or other dose. Unless noted, calls come from the whole dose curve; as a rule, active = well fitted curve in the direction sought with a large enough effect; inconclusive = small, poorly fitted or top-dose-only effect, or another doubt; inactive = no such curve, though single readings can be large; an effect the other way counts as inactive or inconclusive.
SMILES,DT40 TDP1 CPT,TDP1 block,HepG2 tox,TDP1 cell noCPT,IL-1B inflam inh,TGFb SMAD3 inh
CC1Cc2ccccc2N1CC(=O)NC(=O)NC(C)(C)C (centres undefined),5%,6%,-2%,7%,65,1%
CCOC(=O)C1=C(CNCc2ccccc2)NC(=O)NC1c1ccc(C)cc1 (centres undefined),?,7%,-2%,?,.,-27%
COc1ccc(CC(=O)OCC(=O)N2CCCc3ccccc32)cc1OC,-14%,-13%[0.505 µM],-5%,-10%,19,7%
CCOc1ccccc1N(CC)C(=O)Cn1ncc2c1-c1ccccc1OC2,21µM*,5%,-6%,16µM*,.,?
Cc1cccc(-n2c(O)c(C=Nc3cccc(O)c3)c3ccccc3c2=O)n1,21µM*,.,-1%,?,-14,3%
CC1CCN(c2ccc3c(c2)S(=O)(=O)c2ccccc2C3=O)CC1,?,.,-19%,?,-8,21%
Cc1ccc(C)c(NC2=C(Cl)C(=O)OC2OC(C)C)c1 (centres undefined),-5%,5%,2%,-11%,9,-7%
O=C(COc1ccc(S(=O)(=O)N2CCOCC2)cc1)N1CCCCCC1,0%,-3%,-20%,-16%,0,-4%
Cc1ccc(C)c(Cn2c(=O)n(CCCCC(=O)NCc3ccccc3Cl)c(=O)c3ccccc32)c1,7.3µM*,-1%,-7%,7.3µM*,.,-16%
O=c1c(Cl)nc2cc(Cl)ccc2n1CCNc1ncc(C(F)(F)F)cc1Cl,0.52µM*,-2%,-1%,0.58µM*,27,-8%
CCNc1ncc2nc(-c3ccc(Cl)cc3)c(=O)n(-c3ccc(OC)cc3)c2n1,?,.,.,13µM*,.,.
COC(=O)[C@@H]1CCCN1C(=O)c1cnn(-c2nccc(-c3cc(C)sc3C)n2)c1C1CC1,9%[9.04 µM],.,.,?,.,.
O=C(OCc1c(-c2ccccc2)ncc2ccccc12)c1ccc(F)cc1,?,-3%,-1%,16µM*,8,-8%
O=C1NC(c2ccc(Br)cc2)Nc2ccccc21 (centres undefined),6.5µM*,.,2%,3.7µM*,51,-7%
COc1cc(OC)cc(C(=O)NCC(=O)OCC(=O)Nc2ncc(Cl)cc2Cl)c1,3%,3%,2%,4%,-17,0%
Cc1[nH]c(C)c(S(=O)(=O)N2CCCCC2C)c1C(=O)N1CCCC1 (centres undefined),2%,6%,13%,13%,11,6%
COc1ccc(-n2c(=O)c3c4c(sc3n(Cc3ccccc3)c2=O)CN(C(C)=O)CC4)cc1OC,3%,2%,-10%,-19%,.,0%
Cc1ccc(C(=O)NCC(c2ccc3c(c2)OCO3)N2CCN(C)CC2)cc1C (centres undefined),-4%,-4%,-20%,-30%,.,-34%
O=C(CCCCn1c(=O)c2ccccc2n(Cc2ccccc2F)c1=O)NCc1ccccc1Cl,8.2µM*,4%,11%,5.2µM*,.,2%
CC(C)(C)n1ncc2c(=O)n(Cc3ccc(F)cc3F)cnc21,.,.,-24%,.,.,5%
CCOc1ccc(NC(=O)Cc2coc3ccc(C)cc23)cc1,16µM*,0%,-51%,21µM*,.,-4%
Oc1c(N=Nc2ccccc2)sc2ccccc12,-18%,7%,-71%,-26%,0,-25%
Nc1c(N(CCC2=CCCCC2)C(=O)Cc2ccc(F)cc2)c(=O)[nH]c(=O)n1Cc1ccccc1,?,0%,0%,?,7,?
Cc1cccc(Nc2nnc(SCC(=O)NC3CCCc4ccccc43)s2)c1C (centres undefined),15µM*,-5%,-1%,8.2µM*,?,-7%
COc1cc(C(=O)NC(=S)Nc2ccc(Cl)cn2)cc(OC)c1OC,?,2%,-10%,?,110,?
SMILES,DT40 TDP1 CPT,TDP1 block,HepG2 tox,TDP1 cell noCPT,IL-1B inflam inh,TGFb SMAD3 inh
Cc1cc(C(=O)CSc2cccc[n+]2[O-])c(C)n1-c1ccc(OC(F)F)cc1,21µM*,6%,-29%,?,9,-19%
O=C(CN1CCN(S(=O)(=O)c2ccc(Br)s2)CC1)NCC1CCCCC1,-23%,.,-2%,?,-5,-16%
O=C(C1CCCN(Cc2ccccc2Cl)C1)N1CCCCC1 (centres undefined),-10%,.,1%,-24%,5,-6%
CCN(c1ccccc1)S(=O)(=O)c1ccc(Cl)c(C(=O)NCCc2ccc(OC)cc2)c1,18µM*,0%,3%,?,5,-14%
Cc1ccc(S(=O)(=O)N2CC=C(c3c(C)n(CC(=O)N4CCCC4)c4ccccc34)CC2)cc1C,?,9%,-40%,?,.,?
Cc1cc2c(cc1C)N(C(=O)CSC1=NCCS1)C(C)(C)c1ssc(=S)c1-2,?,8%,0%,?,-50*,?
COc1ccc(C(=O)Nc2ccc(Cn3ccnc3)cc2)cc1OC,21%,.,-14%,-4%,-14,1%
O=C1/C(=C\c2ccco2)SC(=S)N1c1ccccc1,5%,0%,-1%,?,-13,6%
COc1ccc(-c2nc(CSc3nc4ncccc4[nH]3)c(C)o2)cc1OC,?,4%,-43%,21µM*,.,?
Cc1ccc(-c2nn(-c3ccccc3)cc2C(=O)N2CCN(c3ccccn3)CC2)cc1,?,0%,26%,29µM*,?,?
CCCN1C(=O)c2[nH]nc(-c3ccc(OC)cc3)c2C1c1ccccn1 (centres undefined),?,2%,-8%,26µM*,.,3%
CCOC(=O)N1CCC(NC(=O)c2cnn(-c3cccc(C)c3)c2-n2cccc2)CC1,16µM*,-3%,2%,18µM*,.,-29%
O=Nc1c(O)n(Cc2cccc(C(F)(F)F)c2)c2ccccc12,10%,5%,-1%,-19%,-246*,?
CCOC(=O)c1c(NC(=O)COC(=O)c2ccc(O)cc2)sc(C(=O)N(C)C)c1C,?,3%,1%,23µM*,-1,26%
COC(/C=C/Nc1ccc(OC)cc1)=C(C#N)C#N,-7%,4%,-7%,1%,-59*,16%
Cn1c(=O)c2c(nc(SCC(=O)Nc3ccc(F)c(F)c3)n2Cc2ccccc2F)n(C)c1=O,?,-1%,1%,?,.,3%
